Measured values: PubChem BioAssay AID485317 (Broad Institute, 2010)
Out of some 290,000 compounds screened, about 11,000 (3.8%) were called active.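 The calls were made as follows: active = mean replicate inhibition above about 79%, with every replicate also reaching it (limit read from the data); inconclusive = only one of the two criteria met; inactive = mean below limit and not every replicate reaching it.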 Only a selection was taken, and actives are over-represented in it overall.

These molecules were tested against FAD-linked sulfhydryl oxidase ALR (Homo sapiens) (UniProt P55789) (assay: ALR-catalysed DTT oxidation blockers – biochemical, H2O2 detection, HRP-luminol luminescence, single point, primary screen (AID 485317)). Settings: purified ALR, active compounds read high, concentration not given here.
Sequence of FAD-linked sulfhydryl oxidase ALR (Homo sapiens) (P55789 whole entry, looked up): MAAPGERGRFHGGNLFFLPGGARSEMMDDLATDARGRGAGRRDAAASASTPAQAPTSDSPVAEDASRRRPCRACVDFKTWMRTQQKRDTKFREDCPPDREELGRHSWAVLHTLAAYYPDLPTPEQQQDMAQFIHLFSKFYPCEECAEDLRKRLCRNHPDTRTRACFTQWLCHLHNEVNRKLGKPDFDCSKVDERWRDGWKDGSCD
In the case of `Cc1cc(NC(=O)COc2ccc(Cl)cc2Cl)n(CCC#N)n1`, the inhibition is reported as -11.3% (inactive).
`CC/C(C)=N/Nc1nc2sc3c(c2c(=O)[nH]1)CC(C)(C)OC3` was tested, and the inhibition was 15.5% (inactive).
For `COc1ccc(S(=O)(=O)N(C)C[C@@H]2Oc3ccc(NC(=O)Nc4c(C)noc4C)cc3C(=O)N([C@H](C)CO)C[C@@H]2C)cc1`, the inhibition was -1.21% (inactive).
With `COc1ccc(C(CNC(=O)c2cccc(NS(=O)(=O)c3ccc(C)c(F)c3)c2)N2CCCC2)cc1` (centres undefined) the inhibition was -7.21% (inactive).
For `Cc1cccc(N=C2NC(=O)/C(=C/c3cn(C)c4ccccc34)S2)c1`, the inhibition was -1.56% (inactive).
For `C[C@H](CO)N1C[C@H](C)[C@H](CN(C)C(=O)Nc2ccc(C(F)(F)F)cc2)Oc2c(NC(=O)c3ccncc3)cccc2C1=O`, the inhibition was -1.8% (inactive).
With `COCCNC(=O)COc1ccc(C)c(C)c1` the inhibition was 11.4% (inactive).
`CCOC(=O)c1c(N)nn(C(=O)c2ccccc2)c1-c1ccccc1` was tested, and the inhibition was 3.16% (inactive).
`CCc1nnc(NS(=O)(=O)c2ccc(NC(=O)c3cccc(OC(F)(F)C(F)F)c3)cc2)s1` was tested, and the inhibition was 88.3% (active).
`CC(C)(C)OC(=O)C[C@@H]1C/C=C\C[C@@H](CC(=O)N[C@@H](CO)Cc2ccccc2)C(=O)N2CCC[C@H]2COC1=O` was tested, and the inhibition was -8.71% (inactive).
For `CC(C)Oc1ccc(S(=O)(=O)N2CCOCC2)cc1NC(=O)C1CCCC1`, the inhibition was 0.587% (inactive).
For `COc1ccccc1N1CCN(C(=O)c2c(-c3c(Cl)cccc3Cl)noc2C)CC1`, the inhibition was 15.3% (inactive).
With `Cc1ccc(C(=O)CNc2ccc(F)cc2)cc1` the inhibition was -18.2% (inactive).
With `Cc1ccc2nc(-c3cccc(Br)c3)cc(C(=O)Nn3cnnc3)c2c1` the inhibition was 1.88% (inactive).
`O=C(O)c1cccc(NC(=O)c2cc(-c3cccc(Cl)c3)nc3ccccc23)c1` was tested, and the inhibition was 98.6% (active).
With `O=C(C[C@@H]1C/C=C\CCC(=O)OC[C@@H]2CCCN2C1=O)NCCO` the inhibition was 2.95% (inactive).
`CCCC(CNC(=O)COC(=O)C1=NNC(=O)CC1)c1ccc(Cl)cc1Cl` (centres undefined) was tested, and the inhibition was 0.0724% (inactive).
`O=[N+]([O-])c1ccc(N2CCN(CC(O)COc3ccccc3)CC2)cc1` (centres undefined) was tested, and the inhibition was 6.12% (inactive).
With `Cc1nc2cc(NC(=O)NC3CC3)ccc2n1C` the inhibition was 50.8% (inactive).
For `Cc1ccccc1N1CC(C(=O)Nc2ccc(S(=O)(=O)N3CCCC3)cc2)CC1=O` (centres undefined), the inhibition was -9.58% (inactive).
With `Cc1occc1C(=O)Nc1cccc(S(=O)(=O)N2CCOCC2)c1` the inhibition was -1.99% (inactive).
In the case of `O=C(CSc1nnc(-c2ccncc2)o1)Nc1cccc(Cl)c1`, the inhibition is reported as 6.76% (inactive).
For `Cc1ccc(Nc2nc(-c3ccc(O)cc3O)cs2)nc1`, the inhibition was 98.8% (active).
With `CCOc1ccc(-c2n[nH]c(=S)n2/N=C/c2cc3c(cc2[N+](=O)[O-])OCO3)cc1` the inhibition was 84.2% (active).
In the case of `Cc1ccc(NC2(C#N)C(=O)Nc3ccccc32)cc1` (centres undefined), the inhibition is reported as 97.6% (active).
In the case of `Cc1ccc(Oc2ccc(N)cc2)cc1`, the inhibition is reported as 98.9% (active).
With `COc1ccc(NS(=O)(=O)c2cc(NC(=O)COc3ccccc3F)ccc2OC)cc1` the inhibition was -2.82% (inactive).
For `CCCOC(=O)Nc1sc2c(c1C(=O)OCC)CCC2`, the inhibition was 46.6% (inactive).
In the case of `CCOc1ccc(/C=N/Nc2nncc(-c3ccccc3)n2)cc1OC`, the inhibition is reported as -1.74% (inactive).
For `COc1ccc(S(=O)(=O)N(C)C[C@@H]2Oc3ccc(NS(=O)(=O)c4cn(C)cn4)cc3C(=O)N([C@@H](C)CO)C[C@@H]2C)cc1`, the inhibition was 0.531% (inactive).
In the case of `Cc1ccc2c(c1)C1CN(C)CCC1N2S(=O)(=O)c1cccc(F)c1` (centres undefined), the inhibition is reported as 22.1% (inactive).
With `CC[N+](C)(CC)CCC[n+]1c(-c2ccccc2)c2cc(N)ccc2c2ccc(N)cc21` the inhibition was 90.7% (active).
In the case of `CC(=O)Nc1ccc(S(=O)(=O)Nc2ccc(N3CCOCC3)c(F)c2)cc1`, the inhibition is reported as 3.94% (inactive).
With `O=C(NNC1CC(=O)N(c2cccc(Cl)c2)C1=O)c1cccnc1` (centres undefined) the inhibition was 11.7% (inactive).
In the case of `O=C(Nc1ccccc1N1CCCC1)c1ccc2ccccc2c1`, the inhibition is reported as 77% (active).
For `CCCCNC(=O)CCn1c(=S)[nH]c2cc3c(cc2c1=O)OCO3`, the inhibition was 5.42% (inactive).
In the case of `Cc1ccn2c(=O)nc(SCC(=O)NCc3ccc4c(c3)OCO4)nc2c1`, the inhibition is reported as -1.9% (inactive).
For `Cc1ccc(CNS(=O)(=O)CCNC(=O)c2ccccc2)cc1`, the inhibition was 0.449% (inactive).
For `CCS(=O)(=O)N1Cc2ccccc2CC1C(=O)Nc1ccc(OC)cc1OC` (centres undefined), the inhibition was -16.1% (inactive).
In the case of `O=C(CCNC(=O)c1ccccc1)NN=Cc1ccc(Br)o1`, the inhibition is reported as -2.22% (inactive).
For `Cn1nnnc1SCC(=O)Nc1cccc(S(=O)(=O)N2CCCCC2)c1`, the inhibition was -1.39% (inactive).
For `CN(/N=C/c1ccccc1)C(=S)c1ccccc1`, the inhibition was 12.2% (inactive).
`COc1ccccc1C(=O)Nc1ccc(OCC(=O)N2CCCCC2)cc1` was tested, and the inhibition was 2.28% (inactive).
With `COc1ccc(-c2nnc(SCC(=O)c3ccc4c(c3)OCCO4)o2)cc1` the inhibition was 4.53% (inactive).
With `COc1ccc(C(=O)N(Cc2ccccc2)c2ccc(C)cc2)cc1S(=O)(=O)N1CCOCC1` the inhibition was 18.8% (inactive).
In the case of `COC(=O)C1=C(C)NC(=O)CC1c1ccccc1OC` (centres undefined), the inhibition is reported as -0.32% (inactive).
With `O=C(CSc1ncnc2sccc12)N1CCN(C(=O)c2cccs2)CC1` the inhibition was 3.8% (inactive).
With `O=C(Cn1cnc2c(OCc3ccccc3)ncnc21)NCCCn1ccnc1` the inhibition was -1.71% (inactive).
In the case of `Cc1ccc2nc(SCC(=O)NC3CCCC3)[nH]c2c1`, the inhibition is reported as 18.7% (inactive).
With `O=C(NNC(=S)Nc1ccc(Br)cc1Cl)c1ccco1` the inhibition was 82.2% (active).
In the case of `CCCC[C@@H]1CN=C(N)N1CCc1cccc(F)c1`, the inhibition is reported as -12.6% (inactive).
`COc1ccc(Br)cc1/C=N/NC(=O)c1cccc(S(=O)(=O)N2CCOCC2)c1` was tested, and the inhibition was -1.11% (inactive).
With `CCc1nnc(NC(=O)CSc2nc3c(c(=O)n2-c2ccccc2OC)SCC3)s1` the inhibition was 1.36% (inactive).
With `Cc1cc(C(=O)COC(=O)CNC(=O)c2ccc(F)cc2)c(C)n1Cc1ccco1` the inhibition was -2.4% (inactive).
